# Most compounds without a hit are left out; they make up all but 2.5% or so of the library.
# NSD2 inh: NSD2 (human) methyltransferase inhibition; O96028; NSD2 peptide methylation, AlphaScreen, 120 min; inhibition, % at 12.5 µM; 0.54% of 310,000 active; in the data active = inhibition above about 50%
# Ecoli rRNA inh: inhibits bacterial ribosomal RNA function over humanized ribosomes | 1.6% of 350,000 active | GFP signal change (wild-type ribosome), % (test concentration not listed) | E. coli WT GFP vs humanized-ribosome RFP mutants, fluorescence, 24 h; hits give low values; DMSO median 0, no signal -100;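 active = significant combined selectivity score with lowered wild-type GFP, culture density cut under 30%, mutant RFP and density less affected; inactive = any of these conditions unmet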
# RAD52 anneal inh: RAD52 (human) annealing inhibition. P43351. recombinant RAD52 DNA annealing, FRET fluorescence. inhibition, % at 18.7 µM. 0.46% of 360,000 active. AID 651710;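 active = every replicate showing at least 50% inhibition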
# Target sequence (P43351 whole entry, looked up): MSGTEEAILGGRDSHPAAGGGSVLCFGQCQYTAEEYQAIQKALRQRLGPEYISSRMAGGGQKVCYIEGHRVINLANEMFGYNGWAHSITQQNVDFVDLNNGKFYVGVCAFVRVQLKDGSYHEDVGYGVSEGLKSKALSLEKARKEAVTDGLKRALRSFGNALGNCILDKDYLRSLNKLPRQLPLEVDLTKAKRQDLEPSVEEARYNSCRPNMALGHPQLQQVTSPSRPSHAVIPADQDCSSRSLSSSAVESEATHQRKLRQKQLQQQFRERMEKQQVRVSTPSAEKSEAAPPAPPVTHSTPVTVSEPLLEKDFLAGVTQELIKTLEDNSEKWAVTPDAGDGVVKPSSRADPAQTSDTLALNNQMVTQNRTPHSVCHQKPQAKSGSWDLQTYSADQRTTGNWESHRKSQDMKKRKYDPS
# AF4-AF9 inh: blocks AF4 peptide binding to human AF9 | P42568 | 0.47% of 350,000 active | AlphaScreen, biotin-AF4 peptide binding to FLAG-AF9 | inhibition, % at 10 µM;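 active = every replicate reaching a set inhibition limit, whatever the replicate mean, cut at about 25% in these data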
# Casp6 inh: caspase-6 (human) enzyme inhibition | P55212 | purified caspase-6, Z-VEID-R110 cleavage fluorescence | inhibition, % at 12.5 µM | 0.53% of 350,000 active | AID 686996;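 active = mean inhibition across replicates at least about 35%, with every replicate also reaching that limit, limit read from the data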
# Numbers stand for hits; i = inactive; nt = no result given.
SMILES,NSD2 inh,Ecoli rRNA inh,RAD52 anneal inh,AF4-AF9 inh,Casp6 inh
Cc1ccc(S(=O)(=O)N(C)C[C@H]2OCCCC[C@H](C)Oc3ccc(NC(=O)C4CCCCC4)cc3C(=O)N([C@@H](C)CO)C[C@@H]2C)cc1,nt,i,nt,nt,nt
O=c1cc(CN2CCN(c3ccc(O)cc3)CC2)nc2scc(-c3ccccc3)n12,i,i,i,i,nt
NNC(=O)CSCc1nc(-c2ccccc2)cs1,i,nt,i,i,i
CNC[C@H]1Oc2ccc(NC(=O)Nc3ccc(OC)cc3)cc2C(=O)N([C@@H](C)CO)C[C@@H]1C,nt,i,i,i,i
C/C(=N/OC(=O)c1ccccc1Br)c1ccc(C)cc1,i,-18,i,i,i
Cc1ccc(NC(=O)c2ccc(Br)o2)cc1S(=O)(=O)N(C)C,i,-21,i,i,i
O=C(NCC1CC1)[C@H]1[C@H](CO)[C@H]2Cn3c(cccc3=O)[C@H]2N1Cc1cncnc1,nt,i,i,i,i
O=C(C[C@H]1CC[C@@H](NC(=O)Nc2ccccc2F)[C@@H](CO)O1)NCc1ccccc1,nt,i,i,i,i
COc1ccc(COC(=O)C2=C(C)NC(=O)NC2c2ccc(O)c(OC)c2)cc1 (centres undefined),i,-22,i,i,i
O=C(O)/C=C/c1ccc([N+](=O)[O-])o1,i,i,i,i,61.0
C[C@H]1CN([C@@H](C)CO)S(=O)(=O)c2ccc(-c3ccccc3)cc2O[C@@H]1CN(C)C(=O)c1ccccc1F,nt,i,nt,nt,nt
O=C(O)C1CCCCC1C(=O)Nc1nc(-c2ccc(Cl)s2)cs1 (centres undefined),i,i,i,i,46.1
CCCC(=O)Nc1nc(-c2ccc(Cl)s2)cs1,i,i,i,i,i
Cc1[nH]n(C2=NCCS2)c(=O)c1N=Nc1cccc(C(F)(F)F)c1,i,-25,i,i,i
CCOc1ccc(C2=Nc3ccc(Br)cc3C(c3ccc(N4CCOCC4)cc3)=NN2)cc1,i,nt,nt,nt,nt
CC(=O)Nc1ccc(-c2csc(NCc3ccccc3)n2)cc1,i,i,i,i,i
CCOC(=O)Cc1nn(Cc2ccccc2)c(=O)c2ccccc12,i,-26,i,i,i
C=CCN(CC=C)Cc1cc(=O)n2c(-c3ccccc3)csc2n1,i,i,i,49,i
N/C(Cc1ccc(Cl)cc1Cl)=N\OC(=O)c1ccccc1,i,-30.6,i,i,i
COc1ccc(N2CCN(C(=O)c3ccc(SC)cc3OC)CC2)cc1,i,i,i,i,i
Cc1cccc(C)c1Nc1c(-c2ccc(N3CCOCC3)cc2)nc2ncccn12,nt,-25,i,i,i
O=C(C/C=N\OCc1ccc([N+](=O)[O-])cc1)Nc1ccc(Cl)cc1,i,-40,i,i,i
CCN1CCN(CC(=O)n2c3c(c4ccccc42)CC(C)CC3)CC1 (centres undefined),i,nt,nt,nt,nt
O=S1(=O)CC(N2CCN(Cc3ccccc3F)CC2)CN1Cc1cn(Cc2ccc(Cl)cc2)nn1 (centres undefined),nt,-19,i,i,i
COc1ccc2cc(-c3[nH]ncc3CN3CCCC3c3nonc3C)ccc2c1 (centres undefined),i,-23.1,i,i,i
SMILES,NSD2 inh,Ecoli rRNA inh,RAD52 anneal inh,AF4-AF9 inh,Casp6 inh
Cc1noc(C)c1NC(=O)N(C)C[C@H]1Oc2ccc(NC(=O)CCCCCC(=O)Nc3ccccc3N)cc2CC(=O)N([C@@H](C)CO)C[C@@H]1C,nt,i,i,i,i
COc1ccc(S(=O)(=O)N(C)C)cc1NCC(=O)Nc1ccc(C)c(F)c1,i,nt,nt,nt,nt
C[C@H](CO)N1C[C@H](C)[C@@H](CN(C)Cc2ccc3c(c2)OCO3)Oc2ccc(NC(=O)Nc3ccccc3)cc2C1=O,nt,i,i,i,i
Cc1ccc(NC(=O)Cn2c(CCC(=O)O)ccc2-c2ccc(Cl)cc2)cc1,i,-25,i,i,i
CCOC(=O)/C(C#N)=C/Nc1ccccc1NS(=O)(=O)c1cccc(C(C)=O)c1,i,i,i,i,38
C[C@@H]1CN([C@@H](C)CO)S(=O)(=O)c2ccc(C#Cc3cccc(F)c3)cc2O[C@H]1CN(C)C,nt,i,51,i,i

# Screens as filed in PubChem.
